Values joined by “and” are separate entries in the source; they are usually repeats but may differ in a detail not shown here. Equal entries are not always repeated. About 83,000 compounds went through this panel and 20% of them were active in at least one assay; those are over-represented in the sample as a whole.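 Interpretation: 100, growth as untreated; towards 0, rising growth inhibition; 0, no net growth; 0 to -100, cell death. Compounds scoring below 10 were considered active.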 Unmarked numbers belong to inactive results. Active and inactive are the calls of the source.
tested on: MDA-MB-468 breast; assay: NCI-60 one-dose screen, 48 h (100 = growth as untreated, 0 = no growth, -100 = all killed); conditions: 10 µM unless noted

Row | Structure (SMILES) | growth
1 | O=C(/C=C/c1ccccc1)c1c[nH]c2ccccc2c1=O | -52.7% (active)
2 | CC(C)OC(=O)Nc1cc(F)c(F)cc1F | 84%
3 | CNC(=O)c1cc(Oc2ccc3nc(Nc4cc(Cl)cc(Cl)c4)ccc3c2)ccn1 | 54.1%
4 | Cc1ccc(Nc2cccc3ccccc23)cc1 | -11.7% (active)
5 | O=C(c1cccc(F)c1)n1ccc2cc(NC(=S)Nc3cccnc3)ccc21 | 91.9%
6 | COc1ccc(C(=O)Nn2c(NCC(=O)N3c4ccccc4Sc4ccccc43)nnc2-c2ccc(O)cc2)cc1 | 107%
7 | CN(C)CCCNc1c2ccc(Cl)cc2nc2c1oc1ccc(Cl)cc12 | 36.4%
8 | CC(=O)c1cc(C(=O)c2ccc3c(c2)Sc2ccccc2N3)c2c(C)cccn12 | 14%
9 | CCSCC1CC(O)(c2ccccc2)C(c2ccccc2)C(c2ccc(F)cc2)O1 (stereo not given) | -18% (active)
10 | CCO/C=N/C1=C(C#N)C(c2ccc(F)cc2)c2sc3c(F)cccc3c2O1 (stereo not given) | 27.2%
11 | COc1ccc(NCc2cn(-c3ccc(C(=O)O)cc3)nc2-c2ccc(C(=O)O)cc2)cc1C(F)(F)F | 98.6%
12 | O=C1c2cc(Cl)ccc2-c2c(O)cc(Cl)cc21 | 48.6%
13 | CCNCCNc1cc(C2CCCC2)c(C#N)c2nc3ccccc3n12 | -25.5% (active)
14 | C=CC(=O)N1CCN(c2ccc3cccc(NC(=O)c4cnc(C)cn4)c3n2)CC1 | 1.58% (active)
15 | O=c1cc(C2NCCc3c2[nH]c2ccccc32)c2c(ccc3ccccc32)o1 (stereo not given) | 89.9%
16 | O=C(CNS(=O)(=O)Cc1ccccc1)NNc1ccccc1 | 79.4%
17 | CC#Cc1nc2ccccc2c(=O)[nH]1 | 14.8%
18 | Cc1[nH]c(C(=O)Nc2ccc(C(=O)N3CCN(c4cc5c(cc4F)c(=O)c(C(=O)O)cn5C4CC4)CC3)cc2OC(C)C)c(Cl)c1Cl | 85.9%
19 | COc1cc(C2CC(c3ccc(Nc4nc(NCCO)nc(NCCO)n4)cc3)=NN2c2cc(Cl)cc(Cl)c2)cc(OC)c1OC (stereo not given) | -9.24% (active)
20 | O=c1[nH]c(=S)[nH]c(=O)n1Cc1cccc2ccccc12 | 107%

Row | Structure (SMILES) | growth
21 | COc1ccc2c(c1)/C(=C/c1cc(OC)c(OC)c(OC)c1)C(=O)N2C | 25.9%
22 | Cn1cnc2nc(Cl)nc(Cl)c21 | 21.7%
23 | O=C1/C(=C\c2ccc(F)cc2)CN(C(=O)c2ccccc2)C/C1=C\c1ccc(F)cc1 | 5.47% (active)
24 | COc1ccc(-c2nc(N/N=C/c3cccc(Br)c3)nc(N3CCOCC3)c2C#N)cc1 | 73.4%
25 | COc1ccc(/C=N/NC(=O)c2ccc(-n3cc(-c4ccccc4)nn3)cc2)cc1OC | 101%
26 | O=C1Nc2ccccc2/C1=C\c1nc(-c2ccccc2F)n2ccccc12 | 8.76% (active)
27 | Clc1ccc2c(c1)N(CCCN1CCCC1)c1ccccc1S2 | 16.4%
28 | COC(=O)[C@]1(CCSC)N[C@H](c2cn(-c3ccccc3)nc2C)[C@@H]2C(=O)N(c3ccc(C)cc3)C(=O)[C@@H]21 | 127%
29 | COc1ccc(-c2nc(SCCC(C)C)nc(N/N=C(/C)c3ccc(N)cc3)c2C#N)cc1 | 103%
30 | O=C(CSc1nc2sc3c(c2c(=O)n1-c1ccc(Cl)cc1)CCCC3)NNC(=O)Nc1ccc(Cl)c(C(F)(F)F)c1 | -42.4% (active)
31 | S=C=NP1(N=C=S)=NP(N=C=S)(N=C=S)=NP(N=C=S)(N=C=S)=NP(N=C=S)(N=C=S)=N1 (stereo not given) | 107%
32 | NS(=O)(=O)OCC1OC(n2cnc3cncnc32)C(O)C1O (stereo not given) | 5.51% [0.1 µM] (active) and -18.9% [0.1 µM] (active)
33 | CCc1ccc(/C(C#N)=C/C=C/c2ccccc2)cc1 | -13.9% (active)
34 | C[N+]1(CC2CO2)CCCCCC1 (stereo not given) | 103%
35 | COc1cc(/C=C/C(=O)Nc2ccc3c(c2)/C(=C\c2cccn2C)C(=O)N3)cc(OC)c1OC | 47.4%
36 | CCCCc1nc(Cl)c(C2CC(c3ccc(S(N)(=O)=O)cc3)=NN2c2cc(Cl)cc(Cl)c2)[nH]1 (stereo not given) | 22.1%
37 | c1ccc(-c2cccc(-c3ccccn3)n2)nc1 | -15.6% (active)
38 | COc1cccc(CNc2cccc3cn[nH]c23)c1O | 80.6%
39 | CN(c1ccc(Br)cc1)S(=O)(=O)c1ccc(-c2cnc(C3CC3)o2)cc1 | 11.7%
40 | Cc1cc2nc(-c3c(N)ncc(C#N)c3-c3ccc(Cl)cc3)[nH]c2cc1C | 66%

— PubChem BioAssay (NCI)
